In PubChem BioAssay (Tox21):
Results filed as inconclusive are left out. Calls of active or inactive are those of the source. Calls follow the shape of the dose curve; as a rule, active = well fitted curve in the direction sought with a large enough effect in the repeat runs; inconclusive = weak or mixed curves; inactive = no such curve, though single readings can be large; an effect the other way counts as inactive or inconclusive.

Experiments:
[1] = qHTS RealTime-Glo MT Cell Viability Assay in HEK293 cells - 16 hour (AID 1224872); also: nearly all actives have a fitted effect of over 50% in size; also: potency is read from the fitted curve at half-maximal effect
In short: (§1)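 Quantitative high-throughput screen of the Tox21 10K library in HEK293: cells and RealTime-Glo reagents plated together, compound added at 5 h, luminescence monitored through 40 h at 37 C.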

[2] = qHTS RealTime-Glo MT Cell Viability Assay in HepG2 cells - 8 hour (AID 1224873); also: nearly all actives have a fitted effect of over 55% in size
In short: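 HepG2 cells (600/well) mixed with RealTime-Glo MT reagent, settled 5 h at 37 C/5% CO2 before compound addition. Nonlytic NanoLuc luminescence from viable-cell prosubstrate reduction read repeatedly during 40 h treatment at 37 C.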

[3] = qHTS RealTime-Glo MT Cell Viability Assay in HEK293 cells - 40 hour (AID 1224874); details: RealTime-Glo luminescence; max response: hits give low values; also: nearly all actives have a fitted effect of over 50% in size
In short: (§2)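 Real-time viability in HEK293: signal arises when living cells convert a prosubstrate for NanoLuc in the medium, so luminescence tracks viable cell number. Compound (23 nL, DMSO) added 5 h post-seeding; kinetic reads at 0–40 h, 37 C.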

[4] = A CellTox Green Cytotoxicity Assay to monitor cytotoxicity in HEK293 cells - 24 hour (AID 1224875); also: nearly all actives have a fitted effect of over 45% in size; also: potency is read from the fitted curve at half-maximal effect
In short: (§3)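 Cells (HEK293, 600/well) and dye reagent are dispensed together. After 5 h at 37 C, 23 nL compound is pinned in. Plates stay at 37 C for 40 h with fluorescence read at 0h, 8h, 16h, 24h, 32h and 40h.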

[5] = A CellTox Green Cytotoxicity Assay to monitor cytotoxicity in HepG2 cells - 16 hour (AID 1224876); also: nearly all actives have a fitted effect of over 45% in size
In short: (§4)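 Cells and non-lytic dye reagent are dispensed together (600 HepG2 cells/well) and incubated 5 h before DMSO compound transfer. Kinetic fluorescence is then recorded in the same wells during 40 h at 37 C.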

[6] = A CellTox Green Cytotoxicity Assay to monitor cytotoxicity in HepG2 cells - 24 hour (AID 1224878); also: nearly all actives have a fitted effect of over 45% in size
In short: as §4

[7] = A CellTox Green Cytotoxicity Assay to monitor cytotoxicity in HepG2 cells - 40 hour (AID 1224879); also: nearly all actives have a fitted effect of over 40% in size
In short: as §4

[8] = qHTS RealTime-Glo MT Cell Viability Assay in HEK293 cells - 0 hour (AID 1224880); also: top concentration of the series differs between compounds; nearly all actives have a fitted effect of over 45% in size
In short: as §2

[9] = A CellTox Green Cytotoxicity Assay to monitor cytotoxicity in HEK293 cells - 32 hour (AID 1224881); also: nearly all actives have a fitted effect of over 40% in size; also: potency is read from the fitted curve at half-maximal effect
In short: as §3

[10] = A CellTox Green Cytotoxicity Assay to monitor cytotoxicity in HepG2 cells - 0 hour (AID 1224882); also: nearly all actives have a fitted effect of over 35% in size
In short: as §4

[11] = A CellTox Green Cytotoxicity Assay to monitor cytotoxicity in HepG2 cells - 32 hour (AID 1224883); also: nearly all actives have a fitted effect of over 50% in size
In short: as §4

[12] = A CellTox Green Cytotoxicity Assay to monitor cytotoxicity in HEK293 cells - 8 hour (AID 1224884); also: nearly all actives have a fitted effect of over 35% in size
In short: as §3

[13] = qHTS RealTime-Glo MT Cell Viability Assay in HepG2 cells - 16 hour (AID 1224885); also: nearly all actives have a fitted effect of over 50% in size
In short: (§5)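 Compound treatment began 5 h after plating HepG2 cells (600/well) with NanoLuc luciferase and prosubstrate. Plates stayed at 37 C for 40 h; luminescence was captured at six time points, 0 h through 40 h.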

[14] = qHTS RealTime-Glo MT Cell Viability Assay in HEK293 cells - 24 hour (AID 1224886); also: nearly all actives have a fitted effect of over 50% in size; also: potency is read from the fitted curve at half-maximal effect
In short: as §1

[15] = qHTS RealTime-Glo MT Cell Viability Assay in HEK293 cells - 8 hour (AID 1224887); also: nearly all actives have a fitted effect of over 50% in size; also: potency is read from the fitted curve at half-maximal effect
In short: as §2

[16] = A CellTox Green Cytotoxicity Assay to monitor cytotoxicity in HEK293 cells - 16 hour (AID 1224888); also: nearly all actives have a fitted effect of over 35% in size
In short: as §3

[17] = qHTS RealTime-Glo MT Cell Viability Assay in HepG2 cells - 0 hour (AID 1224889); also: nearly all actives have a fitted effect of over 50% in size
In short: as §5

[18] = A CellTox Green Cytotoxicity Assay to monitor cytotoxicity in HepG2 cells - 8 hour (AID 1224890); also: nearly all actives have a fitted effect of over 45% in size
In short: as §4

[19] = qHTS assay to identify small molecule antagonists of the estrogen receptor alpha (ER-alpha) signaling pathway using the BG1 cell line in the presence of 0.1 nM 17-beta-estradiol - cell viability counter screen (AID 1259241); also: nearly all actives have a fitted effect of over 40% in size
In short: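 Cytotoxicity counter-screen: live-cell protease activity measured by fluorescence (30 min reagent step) in the same wells. Cells were VM7Luc4E2 with endogenous ER-alpha and ERE-driven luciferase, treated 22 hr at 37C alongside 0.1 nM 17beta-estradiol final.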

[20] = qHTS RealTime-Glo MT Cell Viability Assay in HepG2 cells - 32 hour (AID 1224877); also: nearly all actives have a fitted effect of over 55% in size
In short: as §5
% is scaled to controls: 0 for no effect and ±100 for the full control effect.

C1CN2CCC1CC2
inactive: Potency [1] | outcome [2] | max response [3] 0.665% | Potency [4] | Potency [5] | Potency [6] | Potency [7] | outcome [8] | Potency [9] | outcome [10] | Potency [11] | Potency [12] | Potency [13] | Potency [14] | Potency [15] | Potency [16] | outcome [17] | Potency [18]

CCCC(C)(COC(N)=O)COC(N)=O
inactive: Potency [1] | outcome [2] | max response [3] 2.95% | Potency [4] | Potency [5] | Potency [6] | Potency [7] | outcome [8] | Potency [9] | outcome [10] | Potency [11] | Potency [12] | Potency [13] | Potency [14] | Potency [16] | outcome [17] | Potency [18] | outcome [19]

Clc1ccc(C(Cl)(Cl)Cl)cn1
inactive: Potency [1] | outcome [2] | max response [3] 1.5% | Potency [5] | Potency [20] | Potency [7] | outcome [8] | outcome [10] | Potency [11] | Potency [13] | Potency [14] | Potency [15] | outcome [17] | Potency [18] | outcome [19]
active: Potency [4] 34.7 µM | Potency [9] 34.7 µM

O=C(O)C(Br)(Br)Br
inactive: Potency [1] | outcome [2] | max response [3] -0.0563% | Potency [4] | Potency [5] | Potency [6] | Potency [7] | outcome [8] | Potency [9] | outcome [10] | Potency [11] | Potency [12] | Potency [13] | Potency [15] | Potency [16] | outcome [17] | Potency [18] | outcome [19]

CCN[C@@H](C)Cc1cccc(C(F)(F)F)c1
inactive: Potency [1] | outcome [2] | max response [3] 2.94% | Potency [4] | Potency [5] | Potency [6] | Potency [7] | outcome [8] | Potency [9] | outcome [10] | Potency [11] | Potency [12] | Potency [13] | Potency [14] | Potency [15] | Potency [16] | outcome [17] | Potency [18] | outcome [19]

CCCCS(=O)(=O)Cl
inactive: Potency [1] | outcome [2] | Potency [4] | Potency [5] | Potency [20] | Potency [6] | Potency [7] | outcome [8] | Potency [9] | outcome [10] | Potency [11] | Potency [12] | Potency [13] | Potency [14] | Potency [15] | Potency [16] | outcome [17] | Potency [18] | outcome [19]

CCCC[N+](=O)[O-]
inactive: Potency [1] | outcome [2] | Potency [4] | Potency [5] | Potency [20] | Potency [6] | Potency [7] | outcome [8] | outcome [10] | Potency [11] | Potency [12] | Potency [13] | Potency [14] | Potency [15] | Potency [16] | Potency [18] | outcome [19]

CCc1cc(OC)c(C[C@H](C)N)cc1OC
inactive: Potency [1] | outcome [2] | Potency [4] | Potency [5] | Potency [20] | Potency [6] | Potency [7] | outcome [8] | Potency [9] | Potency [11] | Potency [12] | Potency [15] | Potency [16] | outcome [17] | Potency [18] | outcome [19]

C[C@H]1CCCC(=O)CCC/C=C/c2cc(O)cc(O)c2C(=O)O1
inactive: outcome [2] | Potency [4] | Potency [5] | Potency [20] | Potency [6] | outcome [8] | Potency [9] | outcome [10] | Potency [11] | Potency [12] | Potency [16] | outcome [17] | Potency [18]
active: Potency [1] 37.5 µM | Potency [14] 33.4 µM | Potency [15] 42.1 µM

C(COCC1CO1)OCC1CO1 (stereo unspecified)
inactive: Potency [1] | outcome [2] | Potency [4] | Potency [5] | Potency [20] | Potency [6] | Potency [7] | outcome [8] | Potency [9] | outcome [10] | Potency [11] | Potency [12] | Potency [13] | Potency [14] | Potency [16] | outcome [17] | Potency [18] | outcome [19]

CCOC(=O)NC(C)(C)Cc1ccc(Cl)cc1
inactive: Potency [1] | outcome [2] | max response [3] 0.66% | Potency [5] | Potency [20] | Potency [6] | Potency [7] | outcome [8] | Potency [11] | Potency [12] | Potency [13] | Potency [14] | Potency [15] | Potency [16] | outcome [17] | Potency [18] | outcome [19]

[P]#[In]
inactive: Potency [1] | outcome [2] | Potency [4] | Potency [5] | Potency [20] | Potency [6] | Potency [7] | outcome [8] | Potency [9] | outcome [10] | Potency [11] | Potency [12] | Potency [13] | Potency [14] | Potency [15] | Potency [16] | outcome [17] | Potency [18] | outcome [19]

ClCCN1CCCC1
inactive: Potency [1] | outcome [2] | Potency [4] | Potency [5] | Potency [20] | Potency [6] | Potency [7] | outcome [8] | Potency [9] | outcome [10] | Potency [11] | Potency [12] | Potency [13] | Potency [15] | Potency [16] | outcome [17] | Potency [18]

O=C(Cl)CCl
inactive: Potency [1] | outcome [2] | Potency [4] | Potency [5] | Potency [20] | Potency [6] | Potency [7] | outcome [8] | Potency [9] | outcome [10] | Potency [11] | Potency [12] | Potency [13] | Potency [14] | Potency [15] | Potency [16] | outcome [17] | Potency [18] | outcome [19]

CCC(=O)OC1(c2ccccc2)CCN(C)CC1
inactive: Potency [1] | outcome [2] | Potency [4] | Potency [5] | Potency [20] | Potency [6] | Potency [7] | outcome [8] | Potency [9] | outcome [10] | Potency [11] | Potency [12] | Potency [13] | Potency [14] | Potency [15] | Potency [16] | outcome [17] | Potency [18]
